IDE exosite inh = displaces the probe from the exo-site of human IDE; P14735; purified IDE, FL-6b probe fluorescence polarization; stronger effect = lower value; z-score at 20 µM; actives 6.3% (n = 17,000); AID 1259349;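 active = z-score of -3 or lower, meaning strong loss of probe binding signal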;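 note: His-tagged human IDE residues 42-1019 made in E. coli with 30 nM FL-6b probe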
The depositor's hits bear a star. This is one part of a sample in which hits are shown more often than they occur.

SMILES | IDE exosite inh
CCCNC(=O)Nc1ccc2c(c1)C(=O)N(C)C[C@H](OC)[C@H](C)CN(C)[C@H](C)CO2 | -0.827
C(=C\c1ccc(C2[C@H]3CNC[C@@H]2N3CC2CCOCC2)cc1)/c1ccccc1 (stereo not given in full) | 0.8
N#C[C@@H]1[C@@H](c2ccc(-c3cccc(F)c3)cc2)[C@H](CO)N1C(=O)c1cccnc1 | 0.156
CCCC#Cc1ccc([C@@H]2[C@@H](CO)N3C(=O)CN(S(=O)(=O)c4ccccc4C)C[C@H]23)cc1 | -1.57
COc1ccc(NC(=O)N2CCCCN3[C@H](CO)[C@@H](c4ccc(C#CCC(C)C)cc4)[C@@H]3C2)cc1 | 1.17
OC[C@@H]1[C@H](c2ccc(-c3cccc(F)c3)cc2)[C@H]2CN(Cc3cncnc3)CCCCN12 | -0.54
Cc1ccccc1-c1ccc([C@@H]2[C@H](CO)N3CCCCN(C(=O)Nc4ccc(F)cc4)C[C@@H]23)cc1 | -10.6*
O=C(c1ccccn1)N1CC(=O)N2[C@H](C1)[C@@H](c1ccc(-c3cccc(F)c3)cc1)[C@@H]2CO | -7.75*
CN1c2ccc(Br)cc2[C@H]2[C@H](CCN2C(=O)C2CCC2)[C@@H]1CO | 0.0402
CC(=O)N1[C@H](CO)[C@H](c2ccccc2)[C@H]1CN(CC(C)C)C(=O)c1ccccn1 | -0.43
N#C[C@@H]1[C@@H](c2ccc(C#CC3(O)CCCC3)cc2)[C@@H](CO)N1C(=O)C1CCC1 | 0.563
N#C[C@H]1[C@@H](c2ccc(C#Cc3ccccc3F)cc2)[C@@H](CO)N1C(=O)C1CCC1 | 0.334
COCC(=O)N1CCCCN2[C@H](CO)[C@@H](c3ccc(-c4cccc(C)c4)cc3)[C@H]2C1 | -0.661
COc1ccc(C#Cc2ccc([C@H]3[C@@H](CO)N4C(=O)CN(C(=O)c5ccc(F)cc5)C[C@H]34)cc2)cc1 | 0.478
OC[C@H]1[C@H](c2ccc(C#Cc3ccccc3F)cc2)[C@H]2CN(Cc3cncnc3)CCCCN21 | -5.7*
CC(C)C#Cc1ccc([C@H]2[C@@H](CO)N3C(=O)CN(C(=O)NC4CCCC4)C[C@@H]23)cc1 | 0.774
O=C(c1ccccn1)N1CC(=O)N2[C@H](CO)[C@H](c3ccc(C4=CCCC4)cc3)[C@@H]2C1 | -1.67
OC[C@H]1[C@@H](c2ccccc2)[C@@H](CNCC2CCC2)N1CC1CC1 | 2.5
CN1CCCCN2[C@@H](CO)[C@H](c3ccc(-c4ccc(F)cc4)cc3)[C@@H]2C1 | -0.54
OC[C@@H]1[C@H](c2ccc(C#CC3CCCC3)cc2)[C@H]2CN(CCC(F)(F)F)CCCCN12 | 2.5
Cc1ccccc1-c1ccc([C@H]2[C@H]3CN(S(C)(=O)=O)CCCCN3[C@H]2CO)cc1 | -0.857
N#C[C@H]1[C@H](c2ccc(C#Cc3ccccc3F)cc2)[C@H](CO)N1C(=O)C1CCC1 | 2.22
O=C(c1ccc2c(c1)OCO2)N1C[C@@H]2[C@H](c3ccccc31)[C@H](CO)N2C(=O)CC1CC1 | -0.294
COc1ccccc1-c1ccc([C@@H]2[C@@H](CO)N3CCCCN(C(=O)CN4CCOCC4)C[C@H]23)cc1 | 1.85
CC(C)CC#Cc1ccc([C@@H]2[C@@H](CO)N3C(=O)CN(S(=O)(=O)c4ccccc4)C[C@H]23)cc1 | 2.67
SMILES | IDE exosite inh
O=C(C[C@@H]1CC[C@@H]2[C@H](COC[C@@H](O)CN2CC2CCOCC2)O1)NCC1CCCCC1 | 1.33
COc1ccccc1C#Cc1ccc([C@H]2[C@H](CO)N3CCCCN(CCC(F)(F)F)C[C@@H]23)cc1 | -6.14*
O=C(C1CC1)N1CC(=O)N2[C@H](CO)[C@@H](c3ccc(C#CCc4ccccc4)cc3)[C@@H]2C1 | 0.353
COc1ccccc1C#Cc1ccc([C@@H]2[C@@H](CO)N3CCCCN(CCC(F)(F)F)C[C@@H]23)cc1 | -5.56*
Cn1cnc(S(=O)(=O)N2CCCCN3[C@H](CO)[C@@H](c4ccc(-c5cccc(F)c5)cc4)[C@@H]3C2)c1 | -3.68*
C(=C\c1ccc(C2[C@@H]3CN(Cc4cocn4)C[C@H]2N3)cc1)/c1ccccc1 (stereo not given in full) | -0.388
COCC(=O)N1[C@H](C#N)[C@H](c2ccccc2-c2cccc(C)c2)[C@H]1CO | -0.535
O=C(Nc1cccc(F)c1)N1CC(=O)N2[C@H](CO)[C@H](c3ccc(C#CCC4CCCC4)cc3)[C@H]2C1 | 3.08
O=C(c1cccc(F)c1)N1CCCCN2[C@H](C1)[C@H](c1ccc(-c3cccnc3)cc1)[C@@H]2CO | 1.13
O=C(Nc1ccc(F)cc1)N1[C@@H]2CNC[C@H]1C2c1ccc(-c2cccnc2)cc1 (stereo not given in full) | -0.0593
O=C(Nc1cccc(F)c1)N1CCCCN2[C@H](CO)[C@H](c3ccc(-c4ccccc4F)cc3)[C@H]2C1 | 1.7
N#C[C@H]1[C@H](c2ccc(C#Cc3ccc(F)cc3)cc2)[C@H](CO)N1C(=O)Cc1ccncc1 | -0.035
C[C@@H]1CN([C@@H](C)CO)C(=O)c2c(c3ccccc3n2C)-c2ccccc2CO[C@H]1CN(C)C(=O)Nc1ccccc1C(F)(F)F | -0.508
C[C@@H]1CN([C@@H](C)CO)C(=O)c2cc(NC(=O)NC3CCCCC3)ccc2O[C@H]1CN(C)S(C)(=O)=O | 0.748
O=C1CN(S(=O)(=O)c2ccccc2)C[C@H]2[C@@H](c3ccc(Br)cc3)[C@H](CO)N12 | 0.389
COC(=O)C[C@H]1CC[C@H](N)[C@@H](CO)O1 | -0.367
O=C(c1cnccn1)N1CC(=O)N2[C@@H](CO)[C@@H](c3ccc(-c4ccc(F)cc4)cc3)[C@@H]2C1 | 3.11
COCC(=O)N1[C@@H]2CN(C)c3ccccc3[C@@H]2[C@@H]1CO | 1.87
CCC(=O)N1[C@H](CO)[C@H](c2ccc(C3=CCCC3)cc2)[C@H]1CNCC1CCCC1 | 0.516
O=C(Cc1ccccc1)N1CC(=O)N2[C@H](CO)[C@@H](c3ccc(C#CCc4ccccc4)cc3)[C@@H]2C1 | 3.16
O=C(Cc1cccnc1)N1CC(=O)N2[C@H](C1)[C@@H](c1ccc(/C=C/c3ccccc3)cc1)[C@@H]2CO | -4.73*
COCC(=O)N1CC(=O)N2[C@H](C1)[C@@H](c1ccc(C#CC3CCCCC3)cc1)[C@@H]2CO | -10.6*
COc1cccc(-c2ccc([C@H]3[C@@H](CO)N4CCCCN(S(=O)(=O)c5cn(C)cn5)C[C@H]34)cc2)c1 | -3.95*
N#C[C@@H]1[C@H](c2ccc(C#Cc3ccccc3F)cc2)[C@H](CO)N1C(=O)C1CCOCC1 | -6.41*
O=C(Nc1ccccc1F)N1CC(=O)N2[C@H](C1)[C@@H](c1ccc(C#Cc3ccccc3)cc1)[C@@H]2CO | -2.8
SMILES | IDE exosite inh
Cc1ccc(S(=O)(=O)N(C)C[C@@H]2OCCCC[C@H](C)Oc3ccc(NC(=O)c4ccncc4)cc3C(=O)N([C@H](C)CO)C[C@H]2C)cc1 | 1.11
O=C(c1ccc2c(c1)OCO2)N1CC(=O)N2[C@@H](CO)[C@H](c3ccc(C#Cc4ccccc4)cc3)[C@@H]2C1 | -4.32*
COc1ccccc1NC(=O)N1C[C@@H](O)COC[C@@H]2O[C@@H](CC(=O)NCCc3ccncc3)CC[C@H]21 | 1.42
O=C1CN(S(=O)(=O)c2ccccc2)C[C@H]2[C@H](c3ccc(C#CCc4ccccc4)cc3)[C@H](CO)N12 | -2.33
COc1ccc(-c2ccc([C@@H]3[C@@H](CO)N4C(=O)CN(C(=O)C5CCOCC5)C[C@H]34)cc2)cc1 | 1.63
Cc1ccc(-c2ccc([C@@H]3[C@H](CO)N4C(=O)CN(C(=O)Nc5ccc(F)cc5)C[C@@H]34)cc2)cc1 | 0.611
O=C1C[C@H](c2ccccc2)C(=O)N[C@@H](c2ccccc2)C/C=C\C[C@@H](c2ccccc2)N1 | -0.865
